Reference: PubChem BioAssay AID743269 (The Scripps Research Institute Molecular Screening Center, 2014)
In all, about 370,000 compounds went through this assay and about 2,400 (0.65%) were called active.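 Rule for the calls: active = inhibition above the screen-wide mean plus 3 SD (cut at about 13% in these data); inactive = the rest.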 The full list was thinned out, with actives kept by preference.

Tested on: HIV-1 integrase (with human LEDGF/p75)
Experiment: blockers of LEDGF/p75-dependent integrase strand transfer – biochemical, TR-FRET, high throughput, primary screen (AID 743269);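 note: signal is the Cy5 over europium emission ratio at 671 and 618 nm; 0% = plate median of compound wells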
Conditions: TR-FRET IN-LEDGF/p75 DNA integration, Eu/Cy5; at 3.7 µM; active compounds read high

inhibition, active:
Cc1c(CC(=O)N2CCN(C(=O)C3COc4ccccc4O3)CC2)c(=O)oc2c(O)c(O)ccc12 (stereo not given) 67.8%, CSc1nc(N)c(C#N)c(-c2ccccc2Cl)c1C#N 30.9%, CCOC(=O)c1c(C)[nH]c2c1-c1ccccc1C(=O)C2=O 35%, Cc1ccc(/C=C/C(=O)Nc2ccc([N+](=O)[O-])c(NC(=O)/C=C/c3ccc(C)o3)c2)o1 24.3%, NC(=O)c1ccccc1NC(=O)c1ccccc1F 30.1%, CCn1nc(C)c(CN2CCN(Cc3ccc(OC)c(C)c3C)C(CCO)C2)c1C (stereo not given) 13.4%, C[C@H]([C@@H](O)[C@@H](O)[C@@H](C)C(C)(C)C)[C@H]1CC[C@H]2C3CC[C@H]4C[C@H](OS(=O)(=O)O)[C@@H](OS(=O)(=O)O)C[C@]4(C)[C@H]3CC[C@]12C (stereo not given in full) 22.1%, Cc1oc2c(c1C(=O)N1CCOCC1)C(=O)c1ccccc1C2=O 18.3%, COc1ccccc1-c1cc(C(=O)NCCCn2ccnc2)no1 16.7%, COCCn1nnnc1C(c1cc2ccc(OC)cc2[nH]c1=O)N1CCc2ccccc2C1 (stereo not given) 23.1%

inhibition, inactive:
COc1ccc(-n2c(COc3ccc(C)cc3)nnc2SCC(=O)Nc2ccc(Oc3ccccc3)cc2)cc1 -0.53%, Cc1ccc(C)c(OCCC(=O)OCC(=O)N2CCN(c3ccccc3)CC2)c1 -9.14%, O=C(Nc1ccccc1F)c1ccccc1-c1ccccc1 -1.52%, COc1cc(CCC(=O)OCC(=O)Nc2cccc(S(N)(=O)=O)c2)cc(OC)c1OC -0.51%, O=C(COC(=O)Cc1ccc(Br)cc1)Nc1ccc(N2CCOCC2)cc1 -6.57%, COc1ccnc(NC(=S)N2CCN(c3ncc(C(F)(F)F)cc3Cl)CC2)c1 4.7%, CCOC(=O)c1ccn(-c2nc(-c3ccco3)cc(C(F)(F)F)n2)n1 -1.1%, COc1ccc(CN2C(=O)N3Cc4cc(OC)ccc4C3CS2(=O)=O)cc1 (stereo not given) 0.03%, COc1cccc(N(C)C(=O)[C@@H](C)[C@@H](O)c2ccc3ccccc3c2)c1 2.81%, CCOC(=O)N1CCN(C(=O)C[C@@H]2C(=O)N(CCc3ccc(Cl)cc3)C3=CCCC[C@]32C(=O)OCC)CC1 -0.28%, CCOC(=O)c1ccc(NC(=O)c2c(NCc3ccccc3)[nH]c(=O)[nH]c2=O)cc1 2.44%, COCCNC(=O)c1cc2c(Br)ccc(Br)c2nc1N -5.17%, CCCn1c(C)cc(/C=C(\C#N)C(=O)OCC(=O)Nc2cc(OC)c(OC)c(OC)c2)c1C 4.46%, COC(=O)[C@]12C[C@H](CC(=O)NCCc3ccccc3OC)C(=O)N(Cc3ccco3)C1=C[C@H](C(C)C)O[C@@H]2C1CC1 -0.43%, O=C(CCl)NC1CCCCN(Cc2cccc(C(F)(F)F)c2)C1=O (stereo not given) 0.3%, COC(=O)C1CN(CCc2ccccc2)CCS(=O)(=O)N1Cc1ccc(F)cc1 (stereo not given) -0.36%, O=C(NC1CCCCN(Cc2cccc(C(F)(F)F)c2)C1=O)c1ccccc1I (stereo not given) -1.97%, C[C@@H](NC(=O)c1ccccc1OCC(=O)Nc1ccc(I)cc1)C(=O)N(C)Cc1ccccc1 -0.62%, COc1ccc(C(=O)CSc2nnc(-c3cnccn3)n2-c2ccc(C)cc2)cc1 0.86%, CCOC(=O)C1=C(C)NC2=C(C(=O)CC(C)(C)C2)C1c1ccc2c(c1)OCO2 (stereo not given) -1.19%, CC(=O)c1ccccc1NC(=O)COC(=O)C1COc2ccccc2O1 (stereo not given) -3.4%, CNC(=O)COc1ccc(S(=O)(=O)Nc2ccccc2)cc1 -0.9%, COc1ccccc1C(=O)NC1CCCCN(C(C)C)C1=O (stereo not given) -1.35%, CC(=O)OCCN1CCCC12CCC(c1ccccc1)CC2 (stereo not given) -3.46%, CCCCCCN1CCS(=O)(=O)N(Cc2ccc(C(F)(F)F)cc2)C(C(=O)OC)C1 (stereo not given) -2.95%, C=CCN(Cc1ccc2c(c1)OCO2)C(C#CC1CC1)C(C)(C)C (stereo not given) 0.61%, CCCNC(=O)CSc1nc(Cc2ccccc2)nc2ccccc12 -2.65%, Brc1ccc(C2CC(c3ccccc3)=Nc3ccccc3N2)cc1 (stereo not given) 5.04%, Cc1ccc(Cn2cc(CN3[C@@H](C)COc4cc(Br)ccc4S3(=O)=O)nn2)cc1 4.11%, O=C(O)Cn1c(Cc2ccccc2)nc2ccccc21 -1.98%, C=CCN1C(=O)[C@H](CC(=O)NCCCN2CCCC2=O)[C@@]2(C(=O)OCC)CCCC=C12 -3.27%, NS(=O)(=O)c1ccc(CCNC(=O)CN2C(=O)c3ccccc3S2(=O)=O)cc1 4.15%, CC1(C(=O)NS(=O)(=O)c2ccc(C#N)cc2)CCN1C(=O)c1ccc(C2CCCCC2)cc1 (stereo not given) -1.93%, Cc1nc2ccccc2n1C(=O)N1CCOCC1 -1.41%, CCCC[C@H]1C2CC(OC(=O)NCc3ccccc3)C(C2)[C@H]2CCCCN21 (stereo not given in full) -3.96%, O=C(CC(Cc1ccccc1)C(=O)O)NCCc1ccc2c(c1)OCO2 (stereo not given) -1.84%, C=CCN1[C@H](CC(C)C)COc2cccc(N3CCCC3)c2S1(=O)=O -3.3%, CC1(C(=O)NS(=O)(=O)c2cccs2)CCN1C(=O)Cc1ccc(-c2ccccc2)cc1 (stereo not given) -0.36%, CC(=O)NC(CC(=O)O)c1ccc(F)cc1 (stereo not given) -3.02%, C[C@H]1[C@H](NC(=O)c2cccc(N(C)C)c2)CC[C@@]23CCCN2C(=O)CCC[C@@H]13 -2.54%, Cc1cc(=O)[nH]c(SCC(=O)Nc2ccc(Cl)cc2C)n1 0.96%, Cc1nc(CNc2ncnc3ccc(-c4ccc5c(c4)OCO5)cc23)cs1 -1.03%, CCOc1ccc(Oc2c(Cl)cnn(-c3ccc(C)cc3)c2=O)cc1 -2.65%, Cc1cc(C)cc(NC(=O)N2CCC(N(C)CCC(C)C)CC2)c1 3.5%, CCn1c(SCC(C)=O)nc2sc3c(c2c1=O)CCCC3 4.15%
